Reference: PubChem BioAssay AID1159580 (chemical genetic matrix, 2015)
Screen size: about 5,500 compounds; about 2,000 (36%) were called active. Inconclusive results (about 18%) are left out. Rule as the data show it: active = normalized growth mostly below about 0.91 (no sharp cut-off); inconclusive = no clear call, values can overlap the other calls; inactive = mostly above about 0.92. The list shows a part of the results.

Test: chemical genetic growth profiling, strain panel (AID 1159580);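 also: tested at 20 µM; growth read once vehicle control cultures reached saturation at 30 °C; 1 = growth at the plate median or of vehicle wells; lower values mean less growth of the strain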
Settings: growth OD

Measured: normalized growth

O=c1cc(-c2ccccc2)oc2c(O)c(O)ccc12
inactive: S. cerevisiae deletion strains, locus YJR066W, strain TOR1, active compounds read low 0.985 | S. cerevisiae deletion strains, locus YJR075W, strain HOC1, active compounds read low 1.01 | S. cerevisiae deletion strains, locus YKL009W, strain mrt4, active compounds read low 0.96 | S. cerevisiae deletion strains, locus YKL068W, active compounds read low 0.976 | S. cerevisiae deletion strains, locus YKL085W, strain MDH1 (second series), active compounds read low 0.986 | S. cerevisiae deletion strains, locus YKL085W, strain MDH1, active compounds read low 0.986 | S. cerevisiae deletion strains, locus YKL160W, strain elf1, active compounds read low 0.986 | S. cerevisiae deletion strains, locus YKR026C, strain gcn3, active compounds read low 0.993 | S. cerevisiae deletion strains, locus YKR091W, strain srl3, active compounds read low 0.995 | S. cerevisiae deletion strains, locus YLL001W, strain dnm1, active compounds read low 0.984 | S. cerevisiae deletion strains, locus YLL026W, active compounds read low 1 | S. cerevisiae deletion strains, locus YLL041C, strain sdh2, active compounds read low 0.987 | S. cerevisiae deletion strains, locus YLR027C, strain aat2, active compounds read low 0.999 | S. cerevisiae deletion strains, locus YLR058C, strain SHM2, active compounds read low 0.938 | S. cerevisiae deletion strains, locus YLR102C, strain apc9, active compounds read low 0.99 | S. cerevisiae deletion strains, locus YLR113W, strain HOG1, active compounds read low 1.01 | S. cerevisiae deletion strains, locus YLR221C, strain rsa3, active compounds read low 0.994 | S. cerevisiae deletion strains, locus YLR258W, strain gsy2, active compounds read low 0.987 | S. cerevisiae deletion strains, locus YLR320W, strain mms22, active compounds read low 1.01 | S. cerevisiae deletion strains, locus YLR330W, strain CHS5, active compounds read low 0.985 | S. cerevisiae deletion strains, locus YLR342W, strain FKS1, active compounds read low 0.987 | S. cerevisiae deletion strains, locus YLR357W, strain rsc2, active compounds read low 0.914 | S. cerevisiae deletion strains, locus YLR370C, strain arc18, active compounds read low 0.99 | S. cerevisiae deletion strains, locus YLR384C, strain iki3, active compounds read low 0.989 | S. cerevisiae deletion strains, locus YML016C, strain PPZ1, active compounds read low 0.952 | S. cerevisiae deletion strains, locus YML032C, strain rad52, active compounds read low 1.01 | S. cerevisiae deletion strains, locus YML120C, strain ndi1, active compounds read low 0.973 | S. cerevisiae deletion strains, locus YML124C, strain tub3, active compounds read low 0.999 | S. cerevisiae deletion strains, locus YMR058W, strain fet3, active compounds read low 0.966 | S. cerevisiae deletion strains, locus YMR078C, strain ctf18, active compounds read low 0.961 | S. cerevisiae deletion strains, locus YMR125W, strain sto1, active compounds read low 0.984 | S. cerevisiae deletion strains, locus YMR129W, active compounds read low 0.989 | S. cerevisiae deletion strains, locus YMR205C, strain PFK2, active compounds read low 1 | S. cerevisiae deletion strains, locus YMR223W, strain ubp8, active compounds read low 0.953 | S. cerevisiae deletion strains, locus YMR231W, strain pep5, active compounds read low 0.968 | S. cerevisiae deletion strains, locus YMR307W, strain GAS1, active compounds read low 0.709 | S. cerevisiae deletion strains, locus YNL067W, strain RPL9B, active compounds read low 0.955 | S. cerevisiae deletion strains, locus YNL071W, strain lat1, active compounds read low 0.985 | S. cerevisiae deletion strains, locus YNL153C, strain GIM3, active compounds read low 0.988 | S. cerevisiae deletion strains, locus YNL183C, strain NPR1, active compounds read low 1.01 | S. cerevisiae deletion strains, locus YNL209W, strain ssb2, active compounds read low 0.979 | S. cerevisiae deletion strains, locus YNL233W, strain BNI4, active compounds read low 0.922 | S. cerevisiae deletion strains, locus YNL248C, strain rpa49, active compounds read low 0.982 | S. cerevisiae deletion strains, locus YNL250W, strain rad50, active compounds read low 0.966 | S. cerevisiae deletion strains, locus YNL271C, strain bni1, active compounds read low 0.972 | S. cerevisiae deletion strains, locus YNL298W, strain CLA4, active compounds read low 0.972 | S. cerevisiae deletion strains, locus YNL307C, strain MCK1, active compounds read low 0.982 | S. cerevisiae deletion strains, locus YNL322C, strain KRE1 (second series), active compounds read low 0.993 | S. cerevisiae deletion strains, locus YNR049C, strain mso1, active compounds read low 0.993 | S. cerevisiae deletion strains, locus YNR052C, strain pop2, active compounds read low 0.916 | S. cerevisiae deletion strains, locus YOL006C, strain TOP1, active compounds read low 0.545 | S. cerevisiae deletion strains, locus YOL012C, strain htz1 0.521 | S. cerevisiae deletion strains, locus YOL147C, strain pex11, active compounds read low 0.977 | S. cerevisiae deletion strains, locus YOR001W, strain rrp6, active compounds read low 0.972 | S. cerevisiae deletion strains, locus YOR061W, strain CKA2, active compounds read low 0.921 | S. cerevisiae deletion strains, locus YOR069W, strain VPS5, active compounds read low 0.971 | S. cerevisiae deletion strains, locus YOR070C, strain gyp1, active compounds read low 0.982 | S. cerevisiae deletion strains, locus YOR080W, strain dia2, active compounds read low 0.996 | S. cerevisiae deletion strains, locus YOR083W, strain WHI5, active compounds read low 0.968 | S. cerevisiae deletion strains, locus YOR136W, strain idh2, active compounds read low 0.962 | S. cerevisiae deletion strains, locus YOR144C, strain elg1, active compounds read low 0.986 | S. cerevisiae deletion strains, locus YOR184W, strain ser1, active compounds read low 0.927 | S. cerevisiae deletion strains, locus YOR231W, strain MKK1, active compounds read low 1.06 | S. cerevisiae deletion strains, locus YOR265W, strain rbl2, active compounds read low 0.983 | S. cerevisiae deletion strains, locus YOR270C, strain vph1, active compounds read low 0.936 | S. cerevisiae deletion strains, locus YOR290C, strain snf2, active compounds read low 0.987 | S. cerevisiae deletion strains, locus YOR316C, strain cot1, active compounds read low 0.987 | S. cerevisiae deletion strains, locus YPL051W, strain arl3, active compounds read low 0.983 | S. cerevisiae deletion strains, locus YPL078C, strain atp4, active compounds read low 0.989 | S. cerevisiae deletion strains, locus YPL106C, strain sse1, active compounds read low 0.88 | S. cerevisiae deletion strains, locus YPL240C, strain hsp82, active compounds read low 0.975 | S. cerevisiae deletion strains, locus YPL241C, strain CIN2, active compounds read low 0.987 | S. cerevisiae deletion strains, locus YPL256C, strain CLN2, active compounds read low 1.06 | S. cerevisiae deletion strains, locus YPR119W, strain clb2, active compounds read low 0.991 | S. cerevisiae deletion strains, locus YPR141C, strain kar3, active compounds read low 0.974 | S. cerevisiae deletion strains, locus YPR163C, strain tif3, active compounds read low 0.987 | S. cerevisiae deletion strains, locus YPR167C, strain met16, active compounds read low 0.993 | S. cerevisiae deletion strains, strain wtn01, active compounds read low 0.903
active: S. cerevisiae deletion strains, locus YKR001C, strain vps1, active compounds read low 0.89 | S. cerevisiae deletion strains, locus YLR039C, strain RIC1, active compounds read low 0.499 | S. cerevisiae deletion strains, locus YLR262C, strain YPT6 (second series), active compounds read low 0.661 | S. cerevisiae deletion strains, locus YLR262C, strain YPT6, active compounds read low 0.593 | S. cerevisiae deletion strains, locus YLR268W, strain sec22, active compounds read low 0.768 | S. cerevisiae deletion strains, locus YLR342W, strain FKS1 (second series), active compounds read low 0.764 | S. cerevisiae deletion strains, locus YLR371W, strain rom2, active compounds read low 0.848 | S. cerevisiae deletion strains, locus YLR418C, strain cdc73, active compounds read low 0.789 | S. cerevisiae deletion strains, locus YOR106W, strain vam3, active compounds read low 0.853 | S. cerevisiae strains, strain wild type, active compounds read low 0.834
